Results filed as inconclusive are left out. Entries that show only a call come without a potency. Active and inactive are the calls of the source. Calls come from the whole dose curve; as a rule, active = well fitted inhibition curve with a large enough effect; inconclusive = small, poorly fitted or top-dose-only effect; inactive = flat fitted curve, though single readings scatter.
Experiment: P-glycoprotein substrates identified in KB-8-5-11 adenocarcinoma cell line, qHTS therapeutic library screen (AID 1346987); note: nearly all actives have a fitted effect of over 65% in size
Procedure, shortened: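 KB-8-5-11, a colchicine-selected P-gp-overexpressing KB-3-1 subline, was grown without colchicine for the assay. Cells were seeded at 500 cells/well, dosed in concentration-response and incubated 72 h at 37 degree C, 5% CO2. Viability was read by CellTiter-Glo luminescence.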
Potency is the fitted concentration of half-maximal effect.

Structure (SMILES) | Potency
CCCCc1nc2cc(/C=C/C(=O)NO)ccc2n1CCN(CC)CC | 3.26 µM (active)
CC(C)(C(=O)NCC(F)(F)C(F)(F)F)C(=O)NC1C(=O)Nc2ccccc2-c2ccccc21 (stereo not drawn) | 4.61 µM (active)
CCOC(=O)Nc1cc(-c2ccc(C)c(NS(C)(=O)=O)c2)nn2c(C)nnc12 | 14.6 µM (active)
O=C1NC(Cc2ccccc2)C(=O)N2CCCC12 (stereo not drawn) | inactive
CC(C)C[C@H](CC(=O)NO)C(=O)N[C@@H](Cc1ccc2ccccc2c1)C(=O)N[C@@H](C)C(=O)NCCN | inactive
Cc1cc2c(c(=O)[nH]1)OC(C(O)CC(C)C)O2 (stereo not drawn) | inactive
COc1cc(/C=C/C(=O)O[C@H]2[C@H](O)[C@@H](CO)O[C@@]2(CO)O[C@H]2O[C@H](CO)[C@@H](O)[C@H](O)[C@H]2O)ccc1O | inactive
CC(O)/C=C/C1(O)C(C)C(O[C@@H]2O[C@H](CO)[C@@H](O)[C@H](O)[C@H]2O)C(O)CC1(C)C (stereo partly drawn) | inactive
O=[N+]([O-])c1cccc2[nH]c(CNc3nc(N4CCOCC4)nc4c3ncn4-c3ccsc3)nc12 | 0.103 µM (active)
O=[N+]([O-])c1cn2c(n1)OCC(OCc1ccc(OC(F)(F)F)cc1)C2 (stereo not drawn) | inactive
OC[C@H]1O[C@@H](O[C@H]2[C@H](OCCc3ccccc3)O[C@H](CO)[C@@H](O)[C@@H]2O)[C@H](O)[C@@H](O)[C@@H]1O | inactive
c1ccc(N2CCN(CCc3nn[nH]n3)CC2)cc1 | inactive
COc1cc(C2Oc3c(OC)cc(CCCO)cc3C2CO)ccc1O[C@H]1O[C@H](C)[C@@H](O)[C@H](O)[C@@H]1O (stereo partly drawn) | inactive

From PubChem BioAssay (NCATS)
